# Data published in PubChem BioAssay AID1159580 (chemical genetic matrix, 2015).
# Where “and” joins values, the source holds several entries; their conditions need not be identical. Equal values may be shown once. Among all 5,500 compounds or so, about 2,000 (36%) were called active. About 18% were inconclusive and are not listed. Cut-off read from the data, not from the text of the source: active = normalized growth mostly below about 0.91 (no sharp cut-off); inconclusive = no clear call, values can overlap the other calls; inactive = mostly above about 0.92. The list shows a part of the results.
# Experiment: chemical genetic growth profiling, strain panel (AID 1159580);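 note: tested at 20 µM; growth read once vehicle control cultures reached saturation at 30 °C; 1 = growth at the plate median or of vehicle wells; lower values mean less growth of the strain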
# Details: S. cerevisiae deletion strains, growth OD
compound,measurement,setting,value
O=C(O)CCCOc1ccc(Cl)cc1Cl,normalized growth,"locus YAL013W, strain DEP1, stronger effect = lower value",0.993 (inactive)
same,normalized growth,"locus YAL021C, strain ccr4, stronger effect = lower value",0.941 (inactive)
same,normalized growth,"locus YAL026C, strain drs2, stronger effect = lower value",0.931 (inactive)
same,normalized growth,"locus YAL030W, strain snc1, stronger effect = lower value",0.944 (inactive)
same,normalized growth,"locus YBL061C, strain skt5, stronger effect = lower value",0.948 (inactive)
same,normalized growth,"locus YBR009C, strain hhf1, stronger effect = lower value",0.951 (inactive)
same,normalized growth,"locus YBR021W, strain FUR4, stronger effect = lower value",0.97 (inactive)
same,normalized growth,"locus YBR023C, strain chs3, stronger effect = lower value",0.954 (inactive)
same,normalized growth,"locus YBR171W, strain sec66, stronger effect = lower value",0.888 (active)
same,normalized growth,"locus YBR229C, strain ROT2, stronger effect = lower value",1.01 (inactive)
same,normalized growth,"locus YBR231C, strain swc5, stronger effect = lower value",0.962 (inactive)
same,normalized growth,"locus YBR279W, strain paf1, stronger effect = lower value",0.962 (inactive)
same,normalized growth,"locus YCL011C, strain gbp2, stronger effect = lower value",0.957 (inactive)
same,normalized growth,"locus YCL016C, strain dcc1, stronger effect = lower value",0.958 (inactive)
same,normalized growth,"locus YCL029C, strain bik1, stronger effect = lower value",1 (inactive)
same,normalized growth,"locus YCL061C, strain MRC1, stronger effect = lower value",0.938 (inactive)
same,normalized growth,"locus YCL069W, strain vba3, stronger effect = lower value",0.944 (inactive)
same,normalized growth,"locus YCR088W, strain abp1, stronger effect = lower value",0.929 (inactive)
same,normalized growth,"locus YDL005C, strain med2, stronger effect = lower value",0.946 (inactive)
same,normalized growth,"locus YDL035C, strain GPR1, stronger effect = lower value",1.01 (inactive)
same,normalized growth,"locus YDL040C, strain nat1, stronger effect = lower value",0.961 (inactive)
same,normalized growth,"locus YDL074C, strain BRE1, stronger effect = lower value",1 (inactive)
same,normalized growth,"locus YDL101C, strain DUN1, stronger effect = lower value",1.01 (inactive)
same,normalized growth,"locus YDL134C, strain PPH21, stronger effect = lower value",0.999 (inactive)
same,normalized growth,"locus YDL185W, strain tfp1, stronger effect = lower value",0.986 (inactive)
same,normalized growth,"locus YDL192W, strain arf1, stronger effect = lower value",1.02 (inactive)
same,normalized growth,"locus YDR001C, strain nth1, stronger effect = lower value",0.942 (inactive)
same,normalized growth,"locus YDR069C, strain doa4, stronger effect = lower value",0.955 (inactive)
same,normalized growth,"locus YDR101C, strain arx1, stronger effect = lower value",1.01 (inactive)
same,normalized growth,"locus YDR137W, strain rgp1, stronger effect = lower value",0.817 (active)
same,normalized growth,"locus YDR150W, strain NUM1, stronger effect = lower value",0.994 (inactive)
same,normalized growth,"locus YDR159W, strain sac3, stronger effect = lower value",0.902 (inactive)
same,normalized growth,"locus YDR162C, strain NBP2, stronger effect = lower value",0.99 (inactive)
same,normalized growth,"locus YDR195W, strain ref2",0.955 (inactive)
same,normalized growth,"locus YDR297W, strain sur2, stronger effect = lower value",0.962 (inactive)
same,normalized growth,"locus YDR318W, strain mcm21, stronger effect = lower value",1.01 (inactive)
same,normalized growth,"locus YDR334W, strain swr1, stronger effect = lower value",0.945 (inactive)
same,normalized growth,"locus YDR335W, strain msn5, stronger effect = lower value",0.943 (inactive)
same,normalized growth,"locus YDR388W, stronger effect = lower value",1.01 (inactive)
same,normalized growth,"locus YDR392W, strain spt3, stronger effect = lower value",0.893 (inactive)
same,normalized growth,"locus YDR502C, strain sam2, stronger effect = lower value",1.01 (inactive)
same,normalized growth,"locus YEL003W, strain gim4, stronger effect = lower value",0.963 (inactive)
same,normalized growth,"locus YEL037C, strain rad23, stronger effect = lower value",0.954 (inactive)
same,normalized growth,"locus YEL061C, strain CIN8 (second series), stronger effect = lower value",0.929 (inactive)
same,normalized growth,"locus YEL061C, strain CIN8, stronger effect = lower value",0.998 (inactive)
same,normalized growth,"locus YER015W, strain faa2, stronger effect = lower value",0.969 (inactive)
same,normalized growth,"locus YER016W, strain bim1, stronger effect = lower value",0.962 (inactive)
same,normalized growth,"locus YER110C, stronger effect = lower value",1.01 (inactive)
same,normalized growth,"locus YER111C, strain swi4, stronger effect = lower value",0.944 (inactive)
same,normalized growth,"locus YER155C, strain BEM2 (second series), stronger effect = lower value",0.887 (inactive)
same,normalized growth,"locus YER155C, strain BEM2, stronger effect = lower value",0.98 (inactive)
same,normalized growth,"locus YER167W, strain BCK2, stronger effect = lower value",0.991 (inactive)
same,normalized growth,"locus YFR010W, strain ubp6, stronger effect = lower value",0.951 (inactive)
same,normalized growth,"locus YGL078C, strain dbp3, stronger effect = lower value",1.01 (inactive)
same,normalized growth,"locus YGL086W, strain mad1, stronger effect = lower value",0.99 (inactive)
same,normalized growth,"locus YGL167C, strain pmr1, stronger effect = lower value",0.929 (inactive)
same,normalized growth,"locus YGL173C, strain kem1, stronger effect = lower value",0.952 (inactive)
same,normalized growth,"locus YGL227W, strain vid30, stronger effect = lower value",0.93 (inactive)
same,normalized growth,"locus YGL240W, strain doc1, stronger effect = lower value",0.912 (inactive)
same,normalized growth,"locus YGL248W, strain PDE1, stronger effect = lower value",1.01 (inactive)
same,normalized growth,"locus YGL253W, strain hxk2, stronger effect = lower value",0.939 (inactive)
same,normalized growth,"locus YGR078C, strain PAC10, stronger effect = lower value",1.01 (inactive)
same,normalized growth,"locus YGR135W, strain pre9, stronger effect = lower value",1.01 (inactive)
same,normalized growth,"locus YGR229C, strain SMI1, stronger effect = lower value",1.03 (inactive)
same,normalized growth,"locus YGR252W, strain gcn5, stronger effect = lower value",0.982 (inactive)
same,normalized growth,"locus YHR013C, strain ard1, stronger effect = lower value",0.93 (inactive)
same,normalized growth,"locus YHR027C, strain rpn1, stronger effect = lower value",0.938 (inactive)
same,normalized growth,"locus YHR030C, strain SLT2, stronger effect = lower value",0.999 (inactive) and 0.829 (active)
same,normalized growth,"locus YHR079C, strain IRE1 (second series), stronger effect = lower value",1.01 (inactive)
same,normalized growth,"locus YHR079C, strain IRE1, stronger effect = lower value",0.757 (active)
same,normalized growth,"locus YHR094C, strain hxt1, stronger effect = lower value",1.01 (inactive)
same,normalized growth,"locus YHR129C, strain ARP1, stronger effect = lower value",0.993 (inactive)
same,normalized growth,"locus YHR142W, strain chs7, stronger effect = lower value",0.939 (inactive)
same,normalized growth,"locus YHR200W, strain rpn10, stronger effect = lower value",1 (inactive)
same,normalized growth,"locus YIL066C, strain RNR3, stronger effect = lower value",1.01 (inactive)
same,normalized growth,"locus YIL073C, strain SPO22, stronger effect = lower value",1.1 (inactive)
same,normalized growth,"locus YIL125W, strain kgd1, stronger effect = lower value",0.991 (inactive)
same,normalized growth,"locus YIR030C, strain dcg1, stronger effect = lower value",1.01 (inactive)
same,normalized growth,"locus YJL092W, strain hpr5, stronger effect = lower value",0.94 (inactive)
same,normalized growth,"locus YJL095W, strain BCK1 (second series), stronger effect = lower value",0.95 (inactive)
same,normalized growth,"locus YJL095W, strain BCK1, stronger effect = lower value",1.01 (inactive) and 0.838 (active)
same,normalized growth,"locus YJL115W, strain asf1, stronger effect = lower value",0.922 (inactive)
same,normalized growth,"locus YJL129C, strain trk1, stronger effect = lower value",0.847 (active)
same,normalized growth,"locus YJL134W, strain LCB3, stronger effect = lower value",0.998 (inactive)
same,normalized growth,"locus YJL154C, strain vps35, stronger effect = lower value",0.948 (inactive)
same,normalized growth,"locus YJL164C, strain tpk1, stronger effect = lower value",0.961 (inactive)
same,normalized growth,"locus YJL166W, strain qcr8, stronger effect = lower value",0.942 (inactive)
same,normalized growth,"locus YJL168C, strain set2, stronger effect = lower value",1.01 (inactive)
same,normalized growth,"locus YJL187C, strain SWE1 (second series), stronger effect = lower value",0.999 (inactive)
same,normalized growth,"locus YJL187C, strain SWE1, stronger effect = lower value",0.947 (inactive)
same,normalized growth,"locus YJR043C, strain POL32, stronger effect = lower value",0.997 (inactive)
same,normalized growth,"locus YJR066W, strain TOR1, stronger effect = lower value",0.779 (active)
